Our source for the growth values is PubChem BioAssay (NCI).

The structures appear in SMILES notation. “And” between values parts separate entries of the source, which are not always exact repeats. Equal values may be shown once. The panel holds about 83,000 compounds, 20% with a hit somewhere; the sample as a whole holds those more often.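 96-well plates, one dose, 48 hours. Percent growth reported; active if below 10.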 Unmarked numbers belong to inactive results. The source made the active and inactive calls.

The test system of this test is TK-10 renal. The test is described as follows: NCI-60 one-dose screen, 48 h (100 = growth as untreated, 0 = no growth, -100 = all killed). The note with it: 10 µM unless noted. As to the method: Growth inhibition of the TK-10 human tumor cell line is measured as a screen for anti-cancer activity. Cells are grown in 96 well plates and exposed to the test compound for 48 hours. Compounds are tested at a single concentration, which is 10^-5 M for most compounds. The reported endpoint is percent growth (GI% or GIPRCNT), where numbers from 0 - 100% represent growth inhibition, and numbers from -100% - 0 represent cell death. For example, a value of 40 represents 60% growth inhibition. A value of 0 means no net growth occurred over the course of the experiment. A value of -40 indicates 40% of cells at the beginning of the experiment died by the end of the experiment. A value of -100 means all cells are dead at the end of the experiment.
NCI-60 Human Tumor Cell Lines Screen was performed using the standard one-dose NCI protocol, which is described in more detail at https://dtp.cancer.gov/discovery_development/nci-60/default.htm.
Compounds with GIPRCNT values below 10 were considered active. Activity score was based on GIPRCNT using the following formula: […]
Score is 0 for GIPRCNT values of 100 or above, 50 for GIPRCNT values of 0, and 100 for GIPRCNT values of -100.
Consider `CC1SC(=S)N(c2ccc(Cl)cc2)C1=O` (stereo not given), for which the growth was 103% and 114%.
The same measure for `Cn1c2c(c3ccccc31)CCN1C[C@@H]3CCCC[C@H]3C[C@@H]21`: 32.2%; for `Cc1c2ccccc2c(C)c2c1ccc1ccccc12`: 111%.
The same measure for `COC(=O)[C@@]12OC[C@]34[C@H]([C@@H](O)[C@@H]1O)[C@@]1(C)[C@H](O)C(=O)C=C(C)[C@@H]1C[C@H]3OC(=O)C(OC(C)=O)[C@@H]24` (stereo not given in full): -32.7% (active); for `C1=C(c2ccccc2)C(c2ccc(OCCN3CCCCC3)cc2)Oc2ccccc21` (stereo not given): 74.9%; for `Nc1nc(N)c2c(ccc3c2ccn3Cc2cccc([N+](=O)[O-])c2)n1`: -92.4% (active).
With `O=C1C2=C(Nc3cc([N+](=O)[O-])ccc3N2)OC1c1c2ccccc2cc2ccccc12` (stereo not given) the figure was 73.5%.
For the molecule `CCCCCCCCCCCCCCCCOP(=O)([O-])OCC[N+](C)(C)C`, the growth was -70.3% (active).
The same measure for `COC(=O)c1nc(=S)[nH]c(C(=O)OC)c1C(=O)c1ccccn1`: 47.6%; for `CN(C)c1ccc(/C=N/N=C(\C#N)[S][Sn]([Cl])([c]2ccccc2)[c]2ccccc2)cc1`: -24.1% (active); for `CC(C)(C)c1ccc(O)c(C2CCCCC2)c1`: 92.2%.
The same measure for `CCOC(=O)/C=C/c1ccc([N+](=O)[O-])o1`: 40.7%; for `NC(=O)/C=C/C(=O)c1c(Cl)cccc1Cl`: -83.7% (active); for `CC(=Nc1ccc(N(C)C)cc1)c1ccccc1`: 72.6%.
The same measure for `S=C(NCCNC(=S)[S][Sn]([c]1ccccc1)([c]1ccccc1)[c]1ccccc1)[S][Sn]([c]1ccccc1)([c]1ccccc1)[c]1ccccc1`: -100% (active); for `O=C(/C=C/C=C/c1ccccc1)c1ccco1`: 128%; for `O=C1c2ccccc2C(=O)c2sc(Nc3ccc(Cl)cc3)nc21`: 174%.
In the case of `CCCCCCCCCCCCCCCCCCOP(=O)([O-])OC1CC[N+](C)(C)CC1`, the growth was -79.1% (active) and -93.8% (active).
With `COc1ccccc1OC(=O)Oc1ccccc1OC` the figure was 104% and 98%; with `CCCCCC(CCCCC)C(=O)O`, 101%.
With `CCCCCCCCCCCCCCCCN(CC)CC` the figure was -89.4% (active); with `N#CSCc1c(Cl)cccc1Cl`, 101%.
As to `CC1=CC(O)C2CC1C2(C)C` (stereo not given), the growth is 102% and 98.1%.
The same measure for `COc1ccc2nc3cc(Cl)ccc3c(NCCNc3c4ccc(Cl)cc4nc4ccc(OC)cc34)c2c1`: -92.7% (active); for `O=C1C=CC(=O)N1C1c2ccccc2-c2ccccc21`: 51.4%.
With `Oc1c(Br)c(Br)c(O)c(Br)c1Br` the figure was 42.6%; with `CCC(CC)COC(=O)c1ccc(O)c(O)c1`, 82.5%.
The same measure for `C[N+](C)=c1ccc2nc3c(cc(NCCCNc4cc5oc6cc(=[N+](C)C)ccc-6nc5c5ccccc45)c4ccccc43)oc-2c1`: 115%.
Consider `Nc1ncnc2c1ncn2C1OC(CO)C(O)C1O` (stereo not given), for which the growth was 114% and 106% and 118%.
On to `Cc1ccc2c(ccc3c[n+]4c5ccccc5ccc4n32)c1`, for which the growth was 58.6%.
With `N#CSCc1ccc(Cl)c(CSC#N)c1` the figure was 59.5%; with `O=C1NC(=O)/C(=C/C=C/c2ccccc2)S1`, 91.8%.
The same measure for `C=C(Cl)C(=NC(C)(C)C)Nc1ccccc1C`: 106%; for `CN=C(N)N/N=C(\C)c1ccc2c(c1)Cc1cc(/C(C)=N/NC(N)=NC)ccc1-2`: -4.01% (active); for `CC1OC2CC(=O)OC2C2=C1C(=O)c1c(O)cccc1C2=O` (stereo not given): -96.2% (active).
The same measure for `N#CSCc1ccc(CSC#N)c(Cl)c1`: 94.3%; for `CCC(=O)Sc1ccccc1C(=O)Nc1ccc(Cl)cc1`: 69.4%; for `CCCCCCCCCCCCCCNCc1ccccc1`: 103%.
Turning to `Nc1ccc(SSc2ccc(N)cc2)cc1`, the growth was 111%.
With `Oc1ccc(/C=N/NC(=S)Nc2ccccc2)nc1` the figure was 31.2%.
